# From PubChem BioAssay AID686971 (National Center for Advancing Translational Sciences (NCATS), 2013)
# Out of some 360,000 compounds screened, about 7,500 (2.1%) were called active. Roughly 8% stayed inconclusive and do not appear here. The list comes from a sample in which actives are over-represented; it also holds similar structures and randomly drawn compounds. Values without a mark were called inactive. The call rests on the fitted dose curve; in most records, active means well fitted cell-killing curve with a large enough effect; inconclusive means small, poorly fitted or top-dose-only effect, or effect the other way, or another doubt; inactive means no such curve, though single readings can be large or run the other way.
# Assay: qHTS for induction of synthetic lethality in tumor cells producing 2HG: qHTS for the HT-1080-IDH1KD cell line;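 on activity, negative = toxicity: 0% = DMSO wells and -100% = cell-free medium wells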
# Conditions: HT-1080 IDH1 knockdown viability, ATP luminescence, 48 h; series mostly up to 46.1 µM; activity, negative = toxicity: at the top concentration
# Procedure, shortened: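 In this qHTS, HT-1080 cells depleted of IDH1 are exposed for 48 h at 37 °C to compound titrations. Toxicity is scored from CellTiter-Glo luminescence, with DMSO as full viability and medium alone as none.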
# Potency means the concentration at half of the fitted maximal effect.
Compound,"activity, negative = toxicity [%]",Potency
O=C(Nc1ccncc1)c1ccc(Cl)c([N+](=O)[O-])c1,7.37,
CCN(CC)C(=O)C1=C(C)N(Cc2ccc(OC)cc2)C(=O)C(CC(=O)NCc2ccco2)C1 (centres undefined),-4.38,
COc1ccc(NC(=O)N(C)C[C@@H]2OCc3cn(nn3)CCCC(=O)N([C@H](C)CO)C[C@H]2C)c(OC)c1,-13.7,
COc1cccc(CN2CCC(C(=O)NC(c3ccc4c(c3)OCO4)c3ccccn3)CC2)c1 (centres undefined),-8.81,
CCOc1ccc(NC(=O)c2ccccc2NS(C)(=O)=O)cc1,2.92,
Cn1c(CNC(=O)c2ccco2)nnc1SCC(=O)N1CCN(c2ccccc2)CC1,3.17,
C[C@@H]1CN([C@@H](C)CO)S(=O)(=O)c2ccc(C#Cc3cccc(F)c3)cc2O[C@H]1CN(C)S(=O)(=O)c1cn(C)cn1,-3.82,
CC(C)n1cnc2c(Nc3cccc(Cl)c3)nc(N(CCO)CCCO)nc21,,14.6 µM (active)
OCCCNc1nccc(-c2cc(Nc3cccc(Cl)c3)ncn2)n1,-29.6,
Cc1cc(C)n(-c2nc(C(F)(F)F)nc3ccccc23)n1,-13,
CC(C)n1c(-c2cccs2)nc2ccccc21,-1.39,
C[C@H]1Cn2cnc(C(=O)N[C@@H](Cc3c[nH]c4ccccc34)C(=O)OC(C)(C)C)c2C(=O)N1,12.4,
CCCNC(=O)C1(C)CCN(C(=O)c2ccc(F)cc2Cl)C1 (centres undefined),21.7,
CCOCc1nnc(NC(=O)CSc2ccc(C)cc2)s1,13.4,
CC1(C(=O)NS(=O)(=O)Cc2cccc(Cl)c2)CCN1C(=O)Cc1ccc(Cl)cc1Cl (centres undefined),9.54,
CC(OC(=O)c1ccc2ccccc2n1)C(=O)c1ccccc1 (centres undefined),-1.33,
CN1CCN(C(=O)c2ccc(NC(=O)c3ccc(Br)o3)cc2)CC1,1.04,
C[C@H](CO)N1C[C@H](C)[C@@H](CN(C)S(=O)(=O)c2ccc(Oc3ccccc3)cc2)OCc2cn(nn2)CCCC1=O,-12.2,
S=C(NCCCc1ccccc1)Nc1ccc(Br)cc1,,16.4 µM (active)
O=C(CCCN1C(=O)C(c2ccccc2)Oc2cccnc21)Nc1ccccc1Br (centres undefined),0.333,
CC1(C)OC(=O)C2=C(CC(c3ccccc3)OC2CCc2ccccc2)O1 (centres undefined),-22.6,
CSc1ccccc1C(=O)Nc1cccc(C(C)=O)c1,,inactive
O=C1C(=O)N(c2ccccc2)C(c2ccccc2)C1c1ccccc1 (centres undefined),-0.624,
COc1ccccc1Cc1c(-c2ccc(Cl)cc2)nc2c3ccccc3ccn12,-8.84,
COC(=O)Cc1ccc(OC2(C)CCN(Cc3ccc4c(c3)OCCO4)C2)cc1 (centres undefined),0,

Compound,"activity, negative = toxicity [%]",Potency
O=C(NNC(=O)C1CCC1)c1ccccc1,4.36,
O=C(OCc1ccccc1)N1CCC2CC1c1ccc(-c3ccc4c(c3)OCO4)cc12 (centres undefined),3.84,
COc1cc(OC)c(C(=O)NCc2ccc3c(c2)OCO3)cc1OC,-0.101,
Cc1cc2c3ccccc3[nH]c(=O)n2n1,7.95,
CC(=O)c1cc(CN2CCC(C(=O)Nc3cccc(-c4cscn4)c3)CC2)cs1,-24.4,
Cc1cccc(C(=O)OCC(=O)Nc2sccc2C(N)=O)c1C,8.43,
CCOc1ccc(NC(=O)c2nc(SCC)ncc2Cl)cc1,-1.23,
CCOC(=O)c1c(C)nc2c(c1C)c(=O)oc1ccccc12,13.5,
Cc1ccc(C(=O)Nc2ncccc2C)cc1S(=O)(=O)N1CCOCC1,-0.0269,
Fc1ccc2[nH]c3c(N4CCN(Cc5ccc6c(c5)OCO6)CC4)ncnc3c2c1,,23.1 µM (active)
CC1C(=O)N(Cc2cn(Cc3ccco3)nn2)CCS(=O)(=O)N1Cc1ccc(-c2cccc(CO)c2)cc1 (centres undefined),-0.032,
CCOc1cccc(=O)c2c(C)n(CC3CCCO3)c(C)c12 (centres undefined),9.25,
Cc1[nH]n(-c2ccc([N+](=O)[O-])cc2)c(=O)c1C=NCCN1CCN(C(=O)c2ccccc2F)CC1,-28.4,
CCCNC(=O)c1cc(C2CCCCN2S(=O)(=O)c2ccc(C#N)cc2)on1 (centres undefined),14.6,
O=S(=O)([N-]c1nc2ccccc2nc1-[n+]1ccc(Cc2ccccc2)cc1)c1ccc(Br)s1,,20.6 µM (active)
O=C(c1ccccc1)N1CCN(c2cc(-c3ccccc3)nc3cc(-c4cccc(Cl)c4)nn23)CC1,8.08,
CC1CN(C(=O)CCC(=O)NC2CCN(Cc3ccccc3)CC2)c2ccccc2O1 (centres undefined),-0.348,
CCCCCCN1CCN(C2CN(Cc3cn(CCCCCC)nn3)S(=O)(=O)C2)CC1 (centres undefined),-24.1,
Cc1ccc(C(=O)OCC(=O)NC2CCCCCCC2)cc1C,14.4,
Cc1ccc(-c2csc(NC3OC(=O)c4ccccc43)n2)cc1 (centres undefined),,11.6 µM (active)
Cc1cc(=O)oc2cc(OCC3CC(c4ccccc4Cl)=NO3)ccc12 (centres undefined),,0.447 µM (active)
CCN(CC)CCN(C)C(c1ccnc2ccccc12)c1nnnn1-c1ccc2c(c1)OCCO2 (centres undefined),-2.65,
Cc1cccc(NC(=O)c2nnn(-c3cccc(C(F)(F)F)c3)c2N)c1,-17.8,
C[C@H]1CN([C@@H](C)CO)C(=O)c2cc(-c3ccccc3F)cnc2O[C@H]1CN(C)C(=O)C1CCOCC1,-1.01,
CC1(C)Cc2cccc(OCC(=O)NCc3ccccc3)c2O1,-3.39,

Compound,"activity, negative = toxicity [%]",Potency
CC1(C(=O)Nc2ccccc2Br)CCN1C(=O)CC1CC1 (centres undefined),3.95,
N#Cc1c(NC(=O)CCCl)sc2c1CCCCC2,,23.1 µM (active)
C[C@H](CO)N1C[C@H](C)[C@@H](CN(C)C(=O)c2cccc(F)c2)Oc2cc(-c3cncnc3)ccc2S1(=O)=O,2.86,
CC1=C(C(=O)N(C)C)CC(CC(=O)NCCc2ccccn2)C(=O)N1CCC1=CCCCC1 (centres undefined),2.74,
CC(=O)Nc1cc(-c2cccc(CO)c2)cn2c(-c3cccc(C(F)(F)F)c3)cnc12,5.47,
Cc1[nH]c2ccccc2c1C(=O)CN1CC(C)CC(C)C1 (centres undefined),,18.4 µM (active)
CN1CCN(C2Cc3ccc(Cl)cc3Sc3ccc(F)cc32)CC1 (centres undefined),,13 µM (active)
COc1ccc(/C=N/NC(=O)c2ccncc2)cc1CN1CCCc2ccccc21,-7.69,
COc1cc(C(=O)N2CCOC23CCN(Cc2ccccc2)CC3)cc(OC)c1OC,7.44,
N#CCCN(C(=S)Nc1ccc(Cl)c(Cl)c1)C1CCCCC1,-6.17,
Cc1ccccc1C(=O)Nc1ccccc1NC(=O)c1ccccc1C,0.652,
CN1OC[C@@H]2CN(S(=O)(=O)c3cccc4ccccc34)[C@H](c3ccc(N4CCCCC4)cc3)C[C@@H]21,-11.5,
CCNC(=O)c1ccc(OCC(=O)Nc2ccc(F)cc2)c(OC)c1,17.7,
COc1ccc(-c2c(C)cc3oc(=O)cc(-c4ccccc4)c3c2C)cc1F,13.4,
COc1ccc(S(=O)(=O)/N=C2\C=C(NS(=O)(=O)c3ccccc3)C(=O)c3ccccc32)cc1,,20.6 µM (active)
CC(=O)Nc1ccc2nc(NC(=O)CS(=O)(=O)c3ccc(F)cc3)sc2c1,-0.314,
COc1ccc(-c2nn(-c3ccccc3)cc2C(=O)Nc2nccs2)cc1OC,-22.5,
COc1ccccc1N1CCN(C(=O)c2c(-c3c(Cl)cccc3Cl)noc2C)CC1,-2.34,
O=C(COC(=O)COc1cc(Cl)c(Cl)cc1Cl)NC1CC1,0.578,
CCc1nc2c(=O)[nH]cnc2o1,6.79,
Cc1c(/C=N\NC(=O)c2cc3ccccc3o2)c2ccccc2n1C,,18.4 µM (active)
COCCNc1nc(NCc2ccc(NC(C)=O)cc2)c2sccc2n1,0,
Oc1c(Cl)cc(Cl)cc1/C=N/c1ncn[nH]1,11.8,
O=C(/C(=C/c1cccc(Cl)c1)c1nc2ccccc2[nH]1)c1ccccc1,,3.26 µM (active)
O=C(NC(c1ccc(-c2ccccc2)cc1)c1cnccn1)C1CCN(CCOc2ccc(Cl)cc2Cl)CC1 (centres undefined),,14.6 µM (active)

Compound,"activity, negative = toxicity [%]",Potency
N=C1C(c2nc3ccccc3[nH]2)=C(O)CN1NC(=O)c1c[nH]c2ccccc12,4.62,
O=C(Cn1c(NCCO)nc2ccccc21)c1ccc(Cl)cc1Cl,,20.6 µM (active)
CN(c1ccccc1)S(=O)(=O)c1ccc(C(=O)NCc2cccnc2)cc1,-0.678,
COc1ccc(-c2nc3ccccc3c(=O)n2CCc2ccc(O)cc2)cc1,-2.66,
COC(=O)C1C(=O)c2c([nH]c(C(=O)OCCSC)c2C)CC1C (centres undefined),4.86,
CN(C)CCN1CCN(c2cc(-c3cccc(Cl)c3)nc3ccnn23)CC1,-16.7,
C[C@H]1CN([C@@H](C)CO)C(=O)CCCn2cc(nn2)CO[C@@H]1CN(C)S(=O)(=O)c1cccs1,13.1,
CC(C)Nc1nc(NCCOc2ccccc2Cl)c2sccc2n1,,16.4 µM (active)
Cc1cc(Nc2ccc(C)c(C)c2)n2ncnc2n1,-2.91,
CCOC(=O)/C(C#N)=C/c1cn(CCC(=O)O)nc1-c1ccc(Br)cc1,-2.79,
CC(C)NC(=O)c1ccc(Cl)cc1Cl,8.03,
CCCc1c(C)nc2scc(-c3ccc(Cl)cc3)n2c1=O,13.9,
c1ccc2c(NC3C4CC5CC(C4)CC3C5)nc(N3CCOCC3)nc2c1 (centres undefined),,18.4 µM (active)
CC(C)/C=N/NC(=O)c1cc(Br)ccc1O,4.46,
COc1ccc(CCNC(=O)Nc2ccc3c(c2)c(=O)n(C)n3C)cc1OC,3.98,
CC(C)NC(=O)Nc1ccc2c(c1)C(=O)N([C@H](C)CO)C[C@H](C)[C@@H](CN(C)Cc1ccc(C(F)(F)F)cc1)OCCCC[C@@H](C)O2,-29.9,
COc1ccc(-c2nnc(-c3ccc4ccccc4c3)o2)cc1,14.4,
O=C(NN=Cc1ccccc1)c1ccccc1,12.9,
COc1cccc(CNC(=O)Cc2csc(Nc3nc(=S)[nH]c4ccccc34)n2)c1,-11,
COc1cccc(C(=O)Nc2ccc(N3CCCC3)cc2)c1,,18.4 µM (active)
NC(=S)NN=Cc1ccc(OC(=O)COc2cc(Cl)c(Cl)cc2Cl)cn1,,7.31 µM (active)
CC1=C(C(=O)N2CCOCC2)CC(CC(=O)NCc2cccs2)C(=O)N1CCCN1CCCC1=O (centres undefined),14.2,
O=C(CSc1ncn[nH]1)Nc1nc2c(F)c(F)c(F)cc2s1,-0.672,
CC1(C(=O)NCc2ccccc2)CN(S(C)(=O)=O)CC(=O)N1CC(F)(F)F (centres undefined),19.5,
